# Assay results taken from the supplement of paper PMC11417369.
# The full ranking holds about 25,000 sequences; the median of “ln(normalized median fluorescence intensity)” is about 6.7, and the highest 2% start at about 10. For the sample, the highest values were picked, then their nearest neighbours and some sequences at random.
# Tested on: PfHDP1 homeodomain (GST-tagged)
# Assay: gcPBM binding intensity (ln(normalized median fluorescence intensity)); higher = stronger DNA binding
# Procedure, shortened: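 Plasmodium falciparum DNA-binding domains carrying a GST tag were expressed in E. coli and applied for 1 h, at about 25 μg on average, to an Agilent 4 × 180k array. The array held primer-extended double-stranded 36-bp intergenic genomic probes together with negative controls, and binding took place in 1× PBS with 1% milk, 0.2 mg/ml BSA, 0.5% salmon testes DNA and 0.03% Triton X-100. An Alexa488 anti-GST antibody detected bound protein, and the array was scanned at 488 nm. Binding intensity is taken as the highest Masliner-normalised natural-log median intensity across replicate spots of either probe orientation.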
row,Sequence,gcPBM binding intensity (ln)
1,TAATTTTTCCTTTTTGCACACATTAACGTCGACGAA [CACACA_site4025],10.8
2,TATATATATATATATGCACACATTTATACAATTTTA [CACACA_site2986],10.2
3,TGTAATAATTATTGCACGCACACAAAAACCTATAGA [CACACA_site2932],10.2
4,ATATAGAATATATTAACATGCAATAAGTAAAGGGGG [TGCATGCA_site1022],7.05
5,AAAAAAAAAAGACACACACACAAAAAAAGATATATA [CACACA_site6645],6.58
6,TTCATATAATTATATACATGCATAAATTCTAAGTAA [TGCATGCA_site622],6.78
7,TTGTGGATTTTGTGCGCACACACATGCAAAAAGAAA [CACACA_site1147],9.58
8,GAGTGAAATATGCAAACACACACGAGAAAAATGTAT [CACACA_site3196],7.15
9,TATATATATATATGAGTGCATATGTGTAATATAAAA,9.65
10,ATTTGATAGACACATGCACACATGCAATACTTTATT [CACACA_site5633],9.05
11,TCCAATTGTTCTAGTGTGCACATAAATAAATCTCAT,11
12,TTATATATTTATAAATGTACGTATAAGAATTTAATT [XGTACX_site8541],6.68
13,TTATATAAAGAATGTACACACAGAAATGCACCCACA [CACACA_site2282],9.38
14,AATATTATTTATATTTGTACACAGTAATATAAAATA [XGTACX_site4884],6.25
15,AATATAAATAAACACACACACATATATATATATATT [CACACA_site2906],6.78
16,TTTTTTTTTTTTTTTTGTACATATTTTTAAACTATA [XGTACX_site2897],6.24
17,TTCTATTTTATATGTGCACACATATACACCCACAAA [CACACA_site1130],10.9
18,TATACATATATAAATGCATGTTGATATTAATAGTTA [TGCATGCA_site639],6.53
19,AATATAATATAATGCACACATAAACAAAAAAAAAAA [CACACA_site783],10.5
20,CACAAAAAGAAACACACACACATATATATTTATTAT [CACACA_site3646],6.73
21,TCAAAAAATATATTTGCACACTCAAAAAAAAAAAAA [CACACA_site860],10.2
22,CAAAAGGATATGCACACACACACACGGATATTTATA [CACACA_site7099],10.1
23,TTTTTCATAAGAAGCACACAAAAAATGATAGAGAAT [CACACA_site1417],7.39
24,TTATTTACATCAAGTACATGCAGTAAAAAAAAAAAA [TGCATGCA_site351],6.41
25,TATATTATATATATATGTACATATGGCAAAACATTA [XGTACX_site7958],7.12
26,CAATTAAATATATGAACACACATGTGAACTTTCTAT [CACACA_site3977],6.36
27,TAGATCATAACAATTGCACACATTTGCATTTATATT [CACACA_site1562],10.1
28,TGAACTCATAGGAAAACACACATATGGGTAATATAT [CACACA_site187],6.78
